Active and inactive are the calls of the source. The calls were made as follows: active = hit-call score of the fitted dose curve at least 0.9, where 1 is the maximum; inactive = score below 0.9.

Test [1] is described as follows: ATG_CRE_CIS: Attagene CIS-FACTORIAL HepG2 Assay for human cAMP Responsive Element (CRE) binding protein 3 (AID 2282926). The conditions noted are these: HepG2 CRE cis-reporter, Attagene multiplexed mRNA; actives raise or lower the signal. In a few lines: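 HepG2 cells transiently transfected with cis-element-driven multiple reporter transcription units; CRE reporter mRNA measured 24 h after dosing by RT-PCR, 6-FAM labelling, HpaI digestion and capillary electrophoresis. Bidirectional fit versus DMSO baseline.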

Test [2] addresses CCAAT/enhancer-binding protein beta (Homo sapiens) (UniProt P17676). As to the kind of experiment: ATG_C_EBP_CIS: Attagene CIS-FACTORIAL HepG2 Assay for human CCAAT/Enhancer Binding Protein (C/EBP) beta (AID 2282927). Particulars: HepG2 Attagene cis-factorial transcription factor reporter; actives raise or lower the signal. The gist of the method: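 Transiently transfected HepG2 (MRTU library, endogenous TF-driven promoters); 24 h dosing; total RNA → oligo(dT) RT → PCR → 6-FAM primer extension → HpaI digest → CE; fit bidirectionally vs DMSO.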

Test [3] in a line: ATG_CMV_CIS: Attagene CIS-FACTORIAL HepG2 Assay for human CMV (Internal Marker) (AID 2282928).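 Also: endpoint acts as a background internal control marker rather than a target.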 Particulars: HepG2 CMV promoter reporter, transcription factor profiling; actives raise or lower the signal. The gist of the method: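 After transient transfection of HepG2 with reporter transcription units driven by cis-regulatory promoters, cells receive test chemical for 24 h. Labeled reporter amplicons, digested with HpaI, are sized and quantified by capillary electrophoresis against DMSO.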

Test [4] is described as follows: ATG_DR4_LXR_CIS: Attagene CIS-FACTORIAL HepG2 Assay for human Liver X Receptor (LXR), DR4 submotif (AID 2282929). Particulars: HepG2 Attagene DR4 cis-reporter, mRNA transcription; actives raise or lower the signal. In a few lines:
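Measures endogenous transcription factor activity via a DR4-driven reporter transcript in human HepG2 cells. Compounds incubated 24 h; mRNA quantified by RT-PCR and capillary electrophoresis, analysed as gain or loss of signal versus DMSO.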

Test [5] concerns the target Aryl hydrocarbon receptor (Homo sapiens) (UniProt P35869). Nature of the test: ATG_Ahr_CIS: Attagene CIS-FACTORIAL HepG2 Assay for human Aryl Hydrocarbon Receptor (Ahr) (AID 2282930). The conditions noted are these: HepG2 AhR cis-factorial reporter transcription; actives raise or lower the signal. In a few lines: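 Read-out: reporter mRNA quantified by RT-PCR with fluorescent primer extension and capillary electrophoresis. Human HepG2 liver cells carried transfected cis-promoter reporter units and were exposed to chemical for 24 h; gain or loss fitted relative to DMSO.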

Test [6] can be described thus: ATG_AP_1_CIS: Attagene CIS-FACTORIAL HepG2 Assay for human Activator Protein 1 (AP-1) (AID 2282931). Particulars: HepG2 Attagene cis-factorial AP-1 reporter mRNA; actives raise or lower the signal. The gist of the method:
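Bidirectional concentration-response fitting against DMSO controls. Underlying signal: reporter mRNA from cis-promoter constructs in transiently transfected HepG2, measured after 24 h by RT-PCR and capillary electrophoresis.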

The nature of test [7]: ATG_AP_2_CIS: Attagene CIS-FACTORIAL HepG2 Assay for human Activator Protein 2 (AP-2) (AID 2282932). Particulars: HepG2 AP-2 cis-reporter, Attagene transcription factor profiling; actives raise or lower the signal. The gist of the method: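 Multiplexed mRNA reporter assay in HepG2: cis-regulated units report endogenous factor activity after 24 h treatment. Fluorescence from capillary electrophoresis of RT-PCR products gives the signal, with DMSO as baseline.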

The nature of test [8]: ATG_BRE_CIS: Attagene CIS-FACTORIAL HepG2 Assay for human Bone Morphogenetic Protein (BMP) Response Element (BRE) (AID 2282933). The conditions noted are these: HepG2 BMP response element reporter, Attagene transcription factor profiling; actives raise or lower the signal. In a few lines:
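After a 24 h chemical treatment, transiently transfected HepG2 cells were lysed for RNA; reporter transcripts were quantified by fluorescent RT-PCR and capillary electrophoresis, normalised to DMSO.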

In test [9] the target is Transcription factor E2F1 (Homo sapiens) (UniProt Q01094). As to the kind of experiment: ATG_E2F_CIS: Attagene CIS-FACTORIAL HepG2 Assay for human E2F Transcription Factor 1 (AID 2282935). Particulars: HepG2 Attagene cis-reporter, E2F reporter RNA transcripts; actives raise or lower the signal. The gist of the method:
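Measures reporter transcript levels via RT-PCR with capillary electrophoresis detection in HepG2 cells harboring cis-regulated reporter units; 24 h post-dose; bidirectional curve fitting with DMSO as baseline.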

The nature of test [10]: ATG_E_Box_CIS: Attagene CIS-FACTORIAL HepG2 Assay for human Enhancer Box (E-box) (AID 2282936). Particulars: HepG2 E-box cis-reporter transcription, actives raise or lower the signal. In a few lines:
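First, HepG2 cells receive multiple cis-regulated reporter constructs by transient transfection. Next, chemicals are applied for 24 h. Finally, reporter mRNA is quantified via RT-PCR and capillary electrophoresis, with DMSO as baseline.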

Test [11] is described as follows: ATG_M_61_CIS: Attagene CIS-FACTORIAL HepG2 Assay for M61 Transcription Factor (Internal Marker) (AID 2282937). Particulars: HepG2 Attagene CIS-FACTORIAL M61 internal marker reporter; actives raise or lower the signal. In a few lines:
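Fluorescence from labelled cDNA fragments, separated by capillary electrophoresis, quantifies reporter induction. HepG2 cells bearing transiently transfected cis-promoter MRTUs were incubated with test chemical for 24 h; DMSO defined baseline for gain/loss fitting.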

A short description of test [12]: ATG_EGR_CIS: Attagene CIS-FACTORIAL HepG2 Assay for human Early Growth Response 1 (EGR1) (AID 2282938). The conditions noted are these: HepG2 Attagene CIS-FACTORIAL EGR reporter mRNA; actives raise or lower the signal. In a few lines: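 Cell-based multiplex transcription assay: HepG2 carrying transfected cis-element reporter units, 24 h chemical treatment. Fluorescence from capillary electrophoresis of RT-PCR products gives mRNA levels; fitting is bidirectional relative to DMSO.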

Test [13] can be described thus: ATG_M_19_CIS: Attagene CIS-FACTORIAL HepG2 Assay for M19 Transcription Factor (Internal Marker) (AID 2282939). Particulars: HepG2 Attagene CIS-FACTORIAL M19 internal marker reporter; actives raise or lower the signal. In a few lines: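 In this multiplexed cell assay, transiently transfected HepG2 reporter units report endogenous transcription-factor activity; after 24 hours of treatment, labelled reporter cDNA fragments are quantified by capillary electrophoresis and fitted bidirectionally against DMSO.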

Test [14] in a line: ATG_Ets_CIS: Attagene CIS-FACTORIAL HepG2 Assay for human Erythroblast Transformation Specific (ETS) (AID 2282941). Particulars: HepG2 ETS cis-reporter transcription, actives raise or lower the signal. In a few lines: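 Human HepG2 hepatoma cells were transiently transfected with promoter-driven reporter constructs and treated for 24 hours. Reporter transcripts were quantified by RT-PCR with fluorescent primer extension; bidirectional curve fitting used DMSO as reference.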

In test [15] the target is Hepatocyte nuclear factor 3-beta (Homo sapiens) (UniProt Q9Y261). As to the kind of experiment: ATG_FoxA2_CIS: Attagene CIS-FACTORIAL HepG2 Assay for human Forkhead box A2 (FOXA2) (AID 2282942). Particulars: HepG2 cis-reporter transcription factor activity, 24 h; actives raise or lower the signal. The gist of the method: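 In transiently transfected human HepG2 cells, promoter-driven reporter mRNA levels after 24 h chemical exposure are determined via RT-PCR with capillary electrophoresis. DMSO serves as baseline for bidirectional fitting.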

Test [16] can be described thus: ATG_FoxO_CIS: Attagene CIS-FACTORIAL HepG2 Assay for human Forkhead box O (FoxO) (AID 2282943). The conditions noted are these: HepG2 Attagene cis-reporter, FoxO element, mRNA; actives raise or lower the signal. The gist of the method:
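Read-out: fluorescence of 6-FAM-labelled reporter cDNA fragments resolved by capillary electrophoresis. Transiently transfected HepG2 cells were dosed for 24 h; activity fitted in both directions relative to DMSO controls.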

The nature of test [17]: ATG_GATA_CIS: Attagene CIS-FACTORIAL HepG2 Assay for human GATA Binding Protein (AID 2282944). The conditions noted are these: HepG2 GATA cis-element reporter, Attagene multiplex mRNA; actives raise or lower the signal. The gist of the method:
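Measures endogenous transcription factor-driven reporter mRNA in HepG2 cells transiently carrying cis-regulated constructs. 24 h dosing; RNA via oligo(dT) reverse transcription, PCR, HpaI digestion, capillary electrophoresis; fitted relative to DMSO.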

A short description of test [18]: ATG_GLI_CIS: Attagene CIS-FACTORIAL HepG2 Assay for human Zinc Finger Protein GLI1 (AID 2282945). Particulars: HepG2, Attagene cis-factorial reporter mRNA, GLI element; actives raise or lower the signal. In a few lines: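 Transiently transfected HepG2 cells report endogenous transcription factor activity via cis-element-driven reporter units. After 24 h compound exposure, reporter mRNA was measured by RT-PCR with capillary electrophoresis; bidirectional fitting against DMSO baseline.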

In test [19] the target is Bile acid receptor (Homo sapiens) (UniProt Q96RI1). As to the kind of experiment: ATG_IR1_CIS: Attagene CIS-FACTORIAL HepG2 Assay for human Nuclear Receptor Subfamily 1 Group H Member 4 (NR1H4), IR1 submotif (AID 2282946). The conditions noted are these: IR1 reporter transcription, actives raise or lower the signal. In a few lines: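 HepG2 cells transiently transfected with multiple cis-promoter-driven reporter units to measure endogenous transcription factor activity; 24 h exposure. Reporter mRNA read by RT-PCR, FAM labelling, HpaI digestion and capillary electrophoresis. Bidirectional fit versus DMSO.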

A short description of test [20]: ATG_ERE_CIS: Attagene CIS-FACTORIAL HepG2 Assay for Estrogen Response Element (ERE) (AID 2282940). Particulars: HepG2 ERE cis-reporter, Attagene RNA transcript; actives raise or lower the signal. The gist of the method: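 Measuring endogenous transcription factor output, the assay doses transfected HepG2 cells for 24 hours and quantifies reporter transcripts by fluorescent RT-PCR and capillary electrophoresis, with DMSO as baseline.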

Chain of Aryl hydrocarbon receptor (Homo sapiens) (P35869 whole entry, looked up): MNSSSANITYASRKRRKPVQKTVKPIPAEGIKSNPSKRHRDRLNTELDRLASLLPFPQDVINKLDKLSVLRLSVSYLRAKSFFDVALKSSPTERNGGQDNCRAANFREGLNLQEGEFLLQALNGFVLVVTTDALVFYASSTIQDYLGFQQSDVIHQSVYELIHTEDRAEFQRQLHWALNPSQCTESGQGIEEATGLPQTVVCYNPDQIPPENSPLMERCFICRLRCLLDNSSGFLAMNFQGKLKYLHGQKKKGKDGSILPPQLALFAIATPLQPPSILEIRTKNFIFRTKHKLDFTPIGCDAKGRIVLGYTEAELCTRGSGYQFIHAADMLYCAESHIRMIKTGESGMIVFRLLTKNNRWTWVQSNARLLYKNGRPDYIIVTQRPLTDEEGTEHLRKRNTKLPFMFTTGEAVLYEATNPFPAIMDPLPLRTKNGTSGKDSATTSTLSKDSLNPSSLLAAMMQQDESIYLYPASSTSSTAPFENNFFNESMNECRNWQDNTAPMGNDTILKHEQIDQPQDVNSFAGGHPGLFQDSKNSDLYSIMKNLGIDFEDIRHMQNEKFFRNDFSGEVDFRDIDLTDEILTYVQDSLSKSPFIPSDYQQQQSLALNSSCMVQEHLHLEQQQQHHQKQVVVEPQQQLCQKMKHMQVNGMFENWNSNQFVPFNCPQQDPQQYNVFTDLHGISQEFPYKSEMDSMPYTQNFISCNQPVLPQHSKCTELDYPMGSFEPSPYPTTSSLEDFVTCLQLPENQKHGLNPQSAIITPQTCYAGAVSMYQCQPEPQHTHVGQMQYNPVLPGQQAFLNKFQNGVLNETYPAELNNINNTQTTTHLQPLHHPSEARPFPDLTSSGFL
Chain of Transcription factor E2F1 (Homo sapiens) (Q01094 whole entry, looked up): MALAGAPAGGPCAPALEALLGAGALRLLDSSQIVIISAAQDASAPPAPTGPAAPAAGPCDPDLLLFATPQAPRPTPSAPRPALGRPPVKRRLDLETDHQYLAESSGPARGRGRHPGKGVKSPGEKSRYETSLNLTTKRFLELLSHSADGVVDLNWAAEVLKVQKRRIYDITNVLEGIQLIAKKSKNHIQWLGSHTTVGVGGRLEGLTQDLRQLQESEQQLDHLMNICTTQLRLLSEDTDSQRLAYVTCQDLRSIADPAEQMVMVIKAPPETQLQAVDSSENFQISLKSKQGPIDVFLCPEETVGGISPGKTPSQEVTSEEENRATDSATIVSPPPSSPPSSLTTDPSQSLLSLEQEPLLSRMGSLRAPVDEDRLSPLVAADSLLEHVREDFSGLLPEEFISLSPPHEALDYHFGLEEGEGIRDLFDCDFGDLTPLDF
Chain of Hepatocyte nuclear factor 3-beta (Homo sapiens) (Q9Y261 whole entry, looked up): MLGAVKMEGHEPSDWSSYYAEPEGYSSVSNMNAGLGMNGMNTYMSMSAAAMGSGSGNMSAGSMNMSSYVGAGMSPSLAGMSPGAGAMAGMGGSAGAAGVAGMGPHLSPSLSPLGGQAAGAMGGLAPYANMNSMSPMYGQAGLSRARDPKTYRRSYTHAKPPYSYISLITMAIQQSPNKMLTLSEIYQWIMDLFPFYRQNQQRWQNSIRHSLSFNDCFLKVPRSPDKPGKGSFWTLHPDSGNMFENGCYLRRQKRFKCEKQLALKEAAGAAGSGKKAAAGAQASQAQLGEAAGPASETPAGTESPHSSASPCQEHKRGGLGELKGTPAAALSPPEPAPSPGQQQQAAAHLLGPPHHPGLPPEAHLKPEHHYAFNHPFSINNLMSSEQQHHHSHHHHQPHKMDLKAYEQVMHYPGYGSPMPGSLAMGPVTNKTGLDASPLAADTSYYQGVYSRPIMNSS
Chain of CCAAT/enhancer-binding protein beta (Homo sapiens) (P17676 whole entry, looked up): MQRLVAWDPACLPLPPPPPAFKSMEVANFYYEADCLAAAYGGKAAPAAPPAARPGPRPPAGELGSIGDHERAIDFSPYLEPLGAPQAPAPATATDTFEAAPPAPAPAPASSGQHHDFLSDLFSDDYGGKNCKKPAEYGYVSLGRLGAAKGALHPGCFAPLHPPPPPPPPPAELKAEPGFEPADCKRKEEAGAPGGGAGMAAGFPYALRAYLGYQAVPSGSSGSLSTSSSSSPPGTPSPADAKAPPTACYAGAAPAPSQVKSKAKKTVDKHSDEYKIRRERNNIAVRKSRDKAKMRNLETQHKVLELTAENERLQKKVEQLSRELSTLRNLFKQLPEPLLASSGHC
Chain of Bile acid receptor (Homo sapiens) (Q96RI1 whole entry, looked up): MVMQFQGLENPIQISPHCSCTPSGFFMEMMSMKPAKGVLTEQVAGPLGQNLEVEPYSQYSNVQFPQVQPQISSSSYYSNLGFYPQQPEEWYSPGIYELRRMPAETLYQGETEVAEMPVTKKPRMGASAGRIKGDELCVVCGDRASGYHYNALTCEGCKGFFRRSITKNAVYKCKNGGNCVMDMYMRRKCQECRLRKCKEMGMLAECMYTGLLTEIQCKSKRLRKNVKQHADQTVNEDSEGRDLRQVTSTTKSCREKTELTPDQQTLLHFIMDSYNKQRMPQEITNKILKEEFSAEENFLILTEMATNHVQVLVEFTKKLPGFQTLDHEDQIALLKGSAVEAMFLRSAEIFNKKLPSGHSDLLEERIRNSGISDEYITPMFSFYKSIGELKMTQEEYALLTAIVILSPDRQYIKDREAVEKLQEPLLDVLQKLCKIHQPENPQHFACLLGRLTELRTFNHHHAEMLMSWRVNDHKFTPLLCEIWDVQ

A word on the AC50: it is the midpoint of the concentration-response curve, whichever way the signal moves. `CN(C)C(=O)NC1(c2ccccc2)CCN(CC[C@@]2(c3ccc(F)c(F)c3)CN(C(=O)c3ccccc3)CCO2)CC1`: the result in test [1], in [2], in test [3], in [4], in test [5] and in test [7] was inactive. Besides, the molecule was called inactive in test [8], in test [9], in test [11], in test [12], in test [13] and in [14]. In addition, the result in test [15], in [16], in [17], in test [18] and in [19] was inactive. Further, the AC50 is 100 µM (active) in [6] and 162 µM (active) in test [10].

For `Cc1occc(=O)c1O`, the outcome in test [1], in test [2], in test [3], in test [4], in [5] and in test [6] was inactive. In addition, the result in test [7], in test [8], in test [9], in test [10], in test [11] and in test [12] was inactive. Besides, the result in test [13], in test [14], in [15], in test [16], in test [17] and in [18] was inactive.

As to `CCCC(=O)O`, the values for the AC50 in test [1] and in test [3] were 0.0135 µM (active) and 44.4 µM (active), respectively. Moreover, the result in test [2], in test [4], in test [5], in test [6], in test [7] and in test [8] was inactive. Further, the molecule was classed as inactive in test [9], in [10], in [11], in [12], in test [13] and in [14]. Further, the molecule was classed as inactive in [15], in test [16], in test [17] and in test [18].

Consider `CC(=O)O`, for which the molecule was classed as inactive in test [1], in [2], in [3], in [4], in [5] and in test [6]. In addition, the molecule was called inactive in [7], in test [8], in test [9], in test [10], in [11] and in test [12]. In addition, the result in test [13], in [14], in [15], in [16], in test [17] and in [18] was inactive.

Take `CCCCOC(=O)CCCCC(=O)OCCCC`: the call in test [1], in test [2], in [4], in test [5], in [6] and in test [7] was inactive. The molecule was called inactive in test [8], in test [9], in test [10], in [11], in [12] and in test [13]. Also, the call in [14], in [15], in test [16], in test [17] and in test [18] was inactive. Moreover, the AC50 in [3] was 154 µM (active).

For the molecule `CSc1ccc(Oc2ccc(S(N)(=O)=O)cc2CN(C)C)cc1C`, the outcome in [1], in [2], in [3], in [4], in [5] and in test [6] was inactive. The molecule was classed as inactive in test [8], in test [9], in [10], in [11], in test [12] and in test [13]. Moreover, the call in test [20], in test [14], in test [15], in [16], in test [17] and in test [18] was inactive. The result in test [19] was inactive. The AC50 in test [7] was 26.8 µM (active).

With `CC(C)NCC(O)c1ccc(O)c(O)c1` (centres undefined), the molecule was called inactive in test [1], in test [2], in test [3], in test [4], in test [6] and in test [7]. In addition, the molecule was classed as inactive in [8], in test [9], in test [10], in test [11], in test [12] and in test [13]. Moreover, the result in [14], in test [15], in test [16], in test [17] and in test [18] was inactive. The concentration at half-maximal activity (AC50) in test [5] was 64.9 µM (active).

(Values after PubChem BioAssay (EPA / NIEHS).)
